Assay outcomes from PubChem BioAssay.
OPRM1-OPRD1 inv: mu-delta opioid heterodimer inverse agonism; AID 504357; cell-based MOR-DOR heterodimer luminescence; P35372+P41143; inhibition, % at 9.3 µM; hit rate 0.21% among 340,000; in the data active means inhibition above about 22%, passing the limit was not always enough;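 further: 0% = cells with DMSO and 100% = wells without cells with DMSO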
Target sequence (P35372 whole entry, looked up): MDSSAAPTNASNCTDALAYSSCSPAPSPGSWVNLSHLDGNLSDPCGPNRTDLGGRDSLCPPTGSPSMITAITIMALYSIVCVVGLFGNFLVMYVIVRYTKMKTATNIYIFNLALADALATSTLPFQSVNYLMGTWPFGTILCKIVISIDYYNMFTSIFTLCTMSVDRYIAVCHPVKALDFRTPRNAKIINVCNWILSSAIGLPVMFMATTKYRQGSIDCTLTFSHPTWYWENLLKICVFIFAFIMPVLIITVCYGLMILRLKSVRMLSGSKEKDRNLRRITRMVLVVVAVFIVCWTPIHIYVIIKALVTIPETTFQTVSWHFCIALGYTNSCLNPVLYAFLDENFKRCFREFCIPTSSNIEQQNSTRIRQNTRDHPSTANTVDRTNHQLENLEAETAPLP
Target sequence (P41143 whole entry, looked up): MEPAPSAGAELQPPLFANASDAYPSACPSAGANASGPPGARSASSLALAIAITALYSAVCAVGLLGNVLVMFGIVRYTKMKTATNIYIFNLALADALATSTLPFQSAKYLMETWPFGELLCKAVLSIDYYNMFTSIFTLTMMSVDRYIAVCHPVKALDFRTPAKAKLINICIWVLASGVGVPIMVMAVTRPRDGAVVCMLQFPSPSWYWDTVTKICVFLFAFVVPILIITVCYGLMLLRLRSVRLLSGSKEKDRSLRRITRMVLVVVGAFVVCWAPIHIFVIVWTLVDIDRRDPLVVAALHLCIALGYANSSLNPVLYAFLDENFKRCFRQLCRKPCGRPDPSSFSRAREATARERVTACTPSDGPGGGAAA
OPRM1-OPRD1 ag: agonists of human mu-delta opioid receptor heterodimerization. cells, OPRM1-OPRD1 heterodimerization, luminescence. activation, % at 9.3 µM. hit rate 0.3% among 340,000. AID 504326; in the data active means activation above about 18%;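 further: 0% = vehicle-treated cells and 100% = reference agonist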
HTR5A inv ctr: inverse agonist of human HTR5A in OPRM1-OPRD1 counter-screen. P47898. AID 504634. inhibition, % at 9.3 µM. HTR5A cell line, luminescence, inverse agonism. hit rate 0.083% among 340,000; in the data active means inhibition mostly above about 23%, no sharp cut-off; inactive means mostly below about 18%;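 further: 0% = cells with DMSO and 100% = no-cell wells with DMSO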
HTR5A ag: HTR5A agonism, opioid heterodimer counter-screen. P47898. HTR5A agonist assay, luminescence, cell-based. activation, % at 9.3 µM. hit rate 0.61% among 340,000. AID 504692; in the data active means activation mostly above about 9.5%, no sharp cut-off; inactive means mostly below about 7.6%;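 further: 0% = cells with vehicle only and 100% = reference agonist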
Starred values were filed as active, the others as inactive. This is a sample that favours compounds with a hit; in the whole collection about 1.1% have one here.

SMILES	OPRM1-OPRD1 inv	OPRM1-OPRD1 ag	HTR5A inv ctr	HTR5A ag
Cc1ccc(C(=O)N/C(=C/c2cccs2)C(=O)NCCc2c[nH]c3ccccc23)cc1	8	-1	-24	14*
Cc1ccc(S(=O)(=O)N2CCN(C(=O)c3ccco3)CC2)c(C)c1	14	-3	-40	10*
Nc1nonc1C(=O)NCCNCc1cc(Br)ccc1OCc1ccc(F)cc1	-17	4	9	-4
O=C(COC(=O)c1cc(S(=O)(=O)NCc2ccccc2)ccc1O)NCc1ccccc1	8	-2	-20	6
O=C(NNc1ccc([N+](=O)[O-])cc1)Nc1ccccc1	8	-2	-8	-2
CCOC(=O)C1(CCOC)CCN(Cc2ccc(COC)o2)CC1	-1	0	-5	12*
CCCC(=O)NC1=C(C#N)C2(CCCC2)Cc2ccccc21	1	0	-26	11*
COC(=O)c1c(C)[nH]c(C(=O)C(C)OC(=O)c2c(C)noc2C)c1C (centres undefined)	7	-1	-15	4
COc1ccc2c3c(ccc2c1)C(=O)/C(=C/O)CC3	-120	25*	-86	22*
O=C(Nc1cccnc1)c1cc(-c2cccc(Br)c2)nc2ccccc12	-51	10	-7	13*
O=C1C(=O)N(CCS(=O)(=O)c2ccccc2)c2ccc(Cl)cc21	3	-1	-2	1
COc1cccc(N2CCN(C(=S)NCc3ccco3)CC2)c1	9	-2	-25	13*
COc1cccc(CNC(=O)Cc2ccc(-c3ccccc3)cc2)c1	-2	0	0	0
O=C(NCc1ccc(F)cc1)Nc1ccccc1	15	-3	15	4
O=C(NNC(=O)c1cccc2ccccc12)c1ccc(-c2ccccc2)cc1	-33	6	-52	13*
CC1Nc2ncnc(N3CCN(c4ccccn4)CC3)c2N(Cc2ccccc2)C1=O (centres undefined)	45*	-10	43*	-14
CCOc1ccc(S(=O)(=O)Nc2ccc3c(c2)OCO3)cc1	-19	2	-22	-2
C=CCN1CCC(=O)C(C(=O)OCC)=C1C(=O)OCC	11	-2	-3	1
O=C(NCc1nc(-c2ccc(Cl)cc2)no1)c1ccc2c(c1)OCO2	-21	3	-18	-3
CC(C)[C@H](NC(=O)OCc1ccccc1)C(=O)NCc1ccccc1	7	-1	-32	12*
COc1cccc(NC(=O)CSc2nnc3ccc(-c4ccncc4)nn23)c1	3	0	-1	0
C=CCOc1ccc(/C=N/NC(=O)c2c(C)nc3ccc(Cl)cn23)cc1	-70	15	-40	11*
O=C(Nc1cccc(-c2cnc3ccccc3n2)c1)c1cccc(NC(=O)c2ccco2)c1	-265	51*	-53	14*
O=C1NC(=O)C2(CCC(C3CCCCC3)CC2)N1 (centres undefined)	0	0	-16	4
O=C(COC(=O)c1cccs1)Nc1cccc(S(=O)(=O)N2CCCCC2)c1	-8	2	-7	2
SMILES	OPRM1-OPRD1 inv	OPRM1-OPRD1 ag	HTR5A inv ctr	HTR5A ag
O=C(NCCN1CCOCC1)c1cc([N+](=O)[O-])cc([N+](=O)[O-])c1	-3	1	-10	6
CC(NCC(O)COc1ccccc1)C1COc2ccccc2O1 (centres undefined)	-22	5	-43	12*
COc1ccc(C2c3ccc(O)cc3Oc3ncn4nc(-c5ccccn5)nc4c32)cc1 (centres undefined)	-80	16	-17	12*
c1ccc2c(c1)CC/C2=N/Nc1nc2ccccc2[nH]1	-31	7	-32	12*
Cc1ccc(C(=O)C(C)OC(=O)Cn2[nH]c(=O)c3ccccc3c2=O)cc1C (centres undefined)	16	-3	-45	12*
O=C(O)CCCCCCCCCCP(=O)(c1ccccc1)c1ccccc1	15	-3	-2	1
O=C(OCC(=O)N1CCc2ccccc21)c1n[nH]c(=O)c2ccccc12	14	-3	-66	13*
CC(C)CC1(C)NC(=O)N(CC(=O)N2C(C)CCCC2C)C1=O (centres undefined)	8	-2	3	13*
c1ccc(CNc2nc(-c3ccccc3)nc3ccccc23)cc1	-16	3	-19	5
COc1cc(/C=N/N=C(N)N)ccc1OCc1ccc(Cl)cc1	-55	8	-28	10*
CN(C(=O)CSc1nc(N)cc(N)n1)C1CCS(=O)(=O)C1 (centres undefined)	1	0	14	-5
CCOCCCNc1nc2c(C)cccn2c(=O)c1/C=C1\SC(=S)N(CC(C)C)C1=O	0	0	-10	-4
O=C(COC(=O)Cc1ccsc1)Nc1ccc(Cl)cn1	3	-1	-1	0
COCCN(C(=O)COC(=O)Cc1coc2cc3c(cc12)CCC3)c1c(N)n(Cc2ccccc2)c(=O)[nH]c1=O	20	-4	10	-4
COc1cc(NC(=O)CCC(=O)c2cccs2)cc(OC)c1	13	-2	-17	0
Cc1cc(Cl)cc(C)c1OCC(=O)N1CCN(c2ncccn2)CC1	-12	3	1	-1
COc1ccc(-c2nc(CN3CCC(c4ccccc4)CC3)c(C)o2)cc1OC	-22	4	6	4
Cc1cc(C)cc(OCC(=O)OC/C(O)=C(\C#N)c2nc3ccccc3[nH]2)c1	-211	40*	-20	23*
O=[N+]([O-])c1ccc(Cl)c(/C=N/n2c(-c3ccncc3)n[nH]c2=S)c1	-7	1	-9	4
CC(C)C[C@@H](CN1CCC[C@@H]1CN1C(=O)C(=O)NC[C@@H]1Cc1ccccc1)N1C[C@H](Cc2ccccc2)N(CC2CCCCCC2)C(=O)C1=O	7	-1	-39	10*
CN(C)CCCN(C(=O)c1ccc(N2C(=O)CCC2=O)cc1)c1nc2c(F)cccc2s1	12	-2	-36	13*
Cc1ccc(NC(=O)C2C3C=CC4(O3)C2C(=O)N(CCCN2CCCC2)C4C(=O)NC2CCCCC2)cc1Cl (centres undefined)	-1	0	2	-1
COc1cccc(N2CCN(C(=O)CN3C(=O)NC(C)(c4ccc5ccccc5c4)C3=O)CC2)c1 (centres undefined)	-1	0	-1	-4
COc1ccc2c(c1)CC/C2=N\OC(=O)c1cccc(C)c1	-33	7	-1	14*
Cc1c(C(=O)N(Cc2ccccc2Cl)C2CCS(=O)(=O)C2)oc2ccccc12 (centres undefined)	-66	11	5	-2
SMILES	OPRM1-OPRD1 inv	OPRM1-OPRD1 ag	HTR5A inv ctr	HTR5A ag
O=C(NCc1ccc2c(c1)OCO2)c1nc(S(=O)(=O)Cc2ccccc2)ncc1Cl	27	-5	-6	2
COc1ccc(CC(=O)Nc2nc3ccccc3[nH]2)cc1	11	-2	-25	8
Cc1ccc(NC(=O)c2ccc3ccccc3n2)nc1	5	-1	-51	14*
CC(C)c1ccc(/C=C/C(=O)Nc2nc3ccc([N+](=O)[O-])cc3s2)cc1	5	-1	-15	2
CCc1ccc(S(=O)(=O)/N=C2\C=C(Nc3ccc(C(=O)O)cc3)C(=O)c3ccccc32)cc1	-39	7	-1	1
CCN1C(=O)[C@@H]2Cc3c([nH]c4ccccc34)C(c3cc(OC)c(OC)c(OC)c3)N2C1=S (some centres undefined)	2	0	-1	0
COc1ccc2nc(NCCCNC(=O)c3cc(OC)c(OC)c(OC)c3)c(C#N)cc2c1	0	0	-4	14*
